Read-out in experiment [1]: Transforming growth factor beta 1 (TGFb1), TGFB1 (gene 7040)
In words: BSK_KF3CT_TGFb1: BioMAP Diversity Plus: KF3CT Assay for Transforming growth factor beta 1 (TGFb1) Biomarker Activity (AID 2283072). The note with it: primary human keratinocytes with fibroblasts; actives raise or lower the signal. In a few lines:
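Human keratinocyte/foreskin fibroblast co-culture; TGF-b1 measured by ELISA 24 h after dosing, fitted bidirectionally versus DMSO. Cytotoxicity checked in parallel cultures by total protein (SRB staining, 560 nm).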

Read-out in experiment [2]: Matrix Metallopeptidase 9 (MMP9), MMP9 (gene 4318)
In words: BSK_KF3CT_MMP9: BioMAP Diversity Plus: KF3CT Assay for Matrix Metallopeptidase 9 (MMP9) Biomarker Activity (AID 2283074). To be noted: primary human keratinocytes with fibroblasts; actives raise or lower the signal. A digest of the protocol:
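Human keratinocyte and foreskin fibroblast co-culture exposed to chemicals for 24 h; MMP9 biomarker measured by ELISA, bidirectional fitting relative to DMSO; cytotoxicity tracked by SRB total protein staining in parallel cultures.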

Read-out in experiment [3]: CD40, CD40 (gene 958)
In words: BSK_LPS_CD40: BioMAP Diversity Plus: LPS Assay for CD40 Biomarker Activity (AID 2283076). To be noted: primary human HUVEC with PBMC; actives raise or lower the signal. In a few lines: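 ELISA readout of CD40 in HUVEC/PBMC co-culture (BSK_LPS system), 24 h post-dosing; bidirectional curve fit, DMSO baseline; parallel SRB total-protein staining for cytotoxicity.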

Read-out in experiment [4]: E-selectin (Homo sapiens) (UniProt P16581)
In words: BSK_LPS_Eselectin: BioMAP Diversity Plus: LPS Assay for Eselectin Biomarker Activity (AID 2283077). To be noted: primary human HUVEC with PBMC; actives raise or lower the signal. A digest of the protocol:
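ELISA readout of E-selectin, 24 h post-dose, HUVEC + PBMC co-culture (LPS system). Gain or loss of signal vs DMSO baseline, bidirectional fit.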

Read-out in experiment [5]: Interleukin-8 (IL8), CXCL8 (gene 3576)
In words: BSK_LPS_IL8: BioMAP Diversity Plus: LPS Assay for Interleukin-8 (IL8) Biomarker Activity (AID 2283078). The note with it: primary human HUVEC with PBMC; actives raise or lower the signal. A digest of the protocol:
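HUVEC + PBMC co-culture, LPS-activated; test chemicals dosed, IL-8 read by ELISA at 24 h. Bidirectional curve fit vs DMSO baseline (gain or loss of signal).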

Experiment [6] is described as follows: BSK_LPS_SRB: Viability Assessment in the BioMAP Diversity Plus: LPS Assay (AID 2283079).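 Also: total protein by sulforhodamine B absorbance as a cytotoxicity measure; measured one day after compound addition; fitted in both directions against DMSO so loss or gain of signal counts.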 The note with it: primary human HUVEC with PBMC. In a few lines:
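HUVEC + PBMC co-culture, LPS-stimulated; compound 24 h. 10% TCA fix, 0.1% SRB stain, A560. Bidirectional fit vs DMSO.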

Read-out in experiment [7]: Interleukin-1 alpha (IL1a), IL1A (gene 3552)
In words: BSK_LPS_IL1a: BioMAP Diversity Plus: LPS Assay for Interleukin-1 alpha (IL1a) Biomarker Activity (AID 2283080). To be noted: primary human HUVEC with PBMC; actives raise or lower the signal. In a few lines:
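HUVEC/PBMC co-culture, LPS system; 24 h after dosing; IL-1a by ELISA; gain or loss of signal fitted bidirectionally vs DMSO baseline.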

Read-out in experiment [8]: Monocyte Chemoattractant Protein-1 (MCP1), CCL2 (gene 6347)
In words: BSK_LPS_MCP1: BioMAP Diversity Plus: LPS Assay for Monocyte Chemoattractant Protein-1 (MCP1) Biomarker Activity (AID 2283081). The note with it: primary human HUVEC with PBMC; actives raise or lower the signal. In a few lines:
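ELISA read-out of MCP-1 after 24 h chemical dosing of a human umbilical vein endothelial cell/peripheral blood mononuclear cell co-culture stimulated with LPS. Gain or loss of signal fitted relative to DMSO controls.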

Experiment [9] in a line: BSK_LPS_PGE2: BioMAP Diversity Plus: LPS Assay for Prostaglandin E2 (PGE2) Biomarker Activity (AID 2283082). To be noted: primary human HUVEC with PBMC; actives raise or lower the signal. In a few lines: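 HUVEC plus human PBMC co-culture stimulated with LPS; secreted PGE2 quantified by ELISA 24 h after chemical dosing. Activity fitted bidirectionally against DMSO baseline; parallel SRB staining (0.1% SRB after 10% TCA fixation, 560 nm) flags overt cytotoxicity.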

Read-out in experiment [10]: Macrophage colony-stimulating factor (MCSF), CSF1 (gene 1435)
In words: BSK_LPS_MCSF: BioMAP Diversity Plus: LPS Assay for Macrophage colony-stimulating factor (MCSF) Biomarker Activity (AID 2283083). The note with it: primary human HUVEC with PBMC; actives raise or lower the signal. In a few lines: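 HUVEC + PBMC co-culture (human primary), 24 h post-dose; M-CSF by ELISA; gain/loss of signal fitted bidirectionally vs DMSO baseline.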

Read-out in experiment [11]: Tissue Factor, F3 (gene 2152)
In words: BSK_LPS_TissueFactor: BioMAP Diversity Plus: LPS Assay for Tissue Factor Biomarker Activity (AID 2283084). The note with it: primary human HUVEC with PBMC; actives raise or lower the signal. In a few lines: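 HUVEC/PBMC co-culture, LPS-activated; CD142 ELISA read 24 h post-dose; bidirectional curve fit vs DMSO negative control.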

Read-out in experiment [12]: Vascular cell adhesion molecule 1 (VCAM1), VCAM1 (gene 7412)
In words: BSK_LPS_VCAM1: BioMAP Diversity Plus: LPS Assay for Vascular cell adhesion molecule 1 (VCAM1) Biomarker Activity (AID 2283086). The note with it: primary human HUVEC with PBMC; actives raise or lower the signal. A digest of the protocol:
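Human umbilical vein endothelial cells co-cultured with PBMC and stimulated with LPS; VCAM-1 measured by ELISA 24 h after dosing. Bidirectional curve fitting against DMSO baseline; cytotoxicity tracked in parallel by SRB total-protein staining.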

Read-out in the next experiment: CD38, CD38 (gene 952)
In words: BSK_SAg_CD38: BioMAP Diversity Plus: SAg Assay for CD38 Biomarker Activity (AID 2283087). The note with it: primary human HUVEC with PBMC; actives raise or lower the signal. A digest of the protocol: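 Human HUVEC plus PBMC co-culture stimulated with superantigen; CD38 measured by ELISA 24 h after chemical dosing. Fluorescence read-out, bidirectional fit against DMSO; cytotoxicity tracked in parallel by SRB and Alamar Blue.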

Read-out in experiment [13]: CD40, CD40 (gene 958)
In words: BSK_SAg_CD40: BioMAP Diversity Plus: SAg Assay for CD40 Biomarker Activity (AID 2283088). To be noted: primary human HUVEC with PBMC; actives raise or lower the signal. In a few lines:
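HUVEC/PBMC co-culture, 24 h post-dose; CD40 by ELISA, fluorescence intensity; bidirectional fit vs DMSO negative control.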

Read-out in a further experiment: CD69, CD69 (gene 969)
In words: BSK_SAg_CD69: BioMAP Diversity Plus: SAg Assay for CD69 Biomarker Activity (AID 2283089).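 As to AC50: cell surface CD69 protein quantified by ELISA with fluorescence detection.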 To be noted: primary human HUVEC with PBMC; actives raise or lower the signal. A digest of the protocol:
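ELISA, fluorescence read-out: CD69 on human umbilical vein endothelial cell + PBMC co-culture, 24 h post-dosing. Gain or loss of signal fitted bidirectionally against DMSO baseline.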

Read-out in experiment [14]: Monocyte Chemoattractant Protein-1 (MCP1), CCL2 (gene 6347)
In words: BSK_SAg_MCP1: BioMAP Diversity Plus: SAg Assay for Monocyte Chemoattractant Protein-1 (MCP1) Biomarker Activity (AID 2283090). The note with it: primary human HUVEC with PBMC; actives raise or lower the signal. A digest of the protocol: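 MCP-1 levels in the endothelial–PBMC SAg co-culture were quantified by ELISA at 24 h post-dosing; both increases and decreases versus DMSO scored. Cytotoxicity monitored by SRB total protein in parallel cultures.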

Read-out in experiment [15]: E-selectin (Homo sapiens) (UniProt P16581)
In words: BSK_SAg_Eselectin: BioMAP Diversity Plus: SAg Assay for Eselectin Biomarker Activity (AID 2283091). The note with it: primary human HUVEC with PBMC; actives raise or lower the signal. In a few lines:
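E-selectin ELISA readout at 24 h post-dosing in human umbilical vein endothelial cell/PBMC co-culture; gain or loss of signal fitted relative to DMSO baseline.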

Values joined by “and” are separate entries in the source; they are usually repeats but may differ in a detail not shown here. Identical values can stand only once. Some compounds were tested as several samples or in several runs, with calls that do not always agree. Active and inactive are the calls of the source. The calls were made as follows: active = hit-call score of the fitted dose curve at least 0.9, where 1 is the maximum; inactive = score below 0.9.

Chain of E-selectin (Homo sapiens) (P16581 whole entry, looked up): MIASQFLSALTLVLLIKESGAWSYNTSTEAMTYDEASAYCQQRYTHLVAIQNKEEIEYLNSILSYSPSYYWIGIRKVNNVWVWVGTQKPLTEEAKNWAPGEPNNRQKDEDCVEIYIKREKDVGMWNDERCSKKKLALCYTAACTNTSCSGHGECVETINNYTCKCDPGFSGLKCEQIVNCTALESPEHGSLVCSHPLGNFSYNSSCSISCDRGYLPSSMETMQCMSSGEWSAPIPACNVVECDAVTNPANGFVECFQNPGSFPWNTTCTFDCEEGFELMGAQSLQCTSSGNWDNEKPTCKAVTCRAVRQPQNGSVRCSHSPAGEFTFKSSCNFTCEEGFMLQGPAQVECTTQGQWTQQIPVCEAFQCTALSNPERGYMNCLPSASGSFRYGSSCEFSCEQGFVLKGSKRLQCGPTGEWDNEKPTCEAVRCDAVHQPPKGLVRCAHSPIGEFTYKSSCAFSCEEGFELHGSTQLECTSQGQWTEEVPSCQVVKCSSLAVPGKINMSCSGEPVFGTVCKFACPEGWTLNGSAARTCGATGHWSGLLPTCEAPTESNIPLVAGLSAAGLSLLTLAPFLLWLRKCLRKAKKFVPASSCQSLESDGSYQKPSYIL

For `CC(C)(c1ccc(O)cc1)c1ccc(O)cc1`, the outcome in experiment [1] was “inactive”; in experiment [2], “inactive”; in the experiment with CD40, CD40 (gene 958) [3], “inactive”; in experiment [4] it was “inactive”; in [5] it was “inactive”; in experiment [6], “inactive”. The result in experiment [7], in [8], in experiment [9], in experiment [10], in [11] and in [12] was inactive. The outcome with CD38, CD38 (gene 952) was “inactive”; with CD40, CD40 (gene 958) [13], “inactive”; in the experiment with CD69, CD69 (gene 969), “inactive”; in [14], “inactive”; in [15], “inactive”. The AC50 (usually the midpoint of the concentration-response curve, whichever way the signal moves) in [9] is 16.6 µM (active) and 10.3 µM (active) and 11.1 µM (active); in [12], 25.5 µM (active) and 27 µM (active) and 20 µM (active); with CD38, CD38 (gene 952), 13.8 µM (active); with CD40, CD40 (gene 958) [13] it was 20.3 µM (active) and 5.31 µM (active); in experiment [14], 20 µM (active); in experiment [15] it was 24.9 µM (active).
As for `CC(=O)S[C@@H]1CC2=CC(=O)CC[C@]2(C)[C@H]2CC[C@@]3(C)[C@@H](CC[C@@]34CCC(=O)O4)[C@H]12`, the outcome in [1] and in [2] was inactive. The AC50 with CD40, CD40 (gene 958) [3] was 25 µM (active); in experiment [4], 22.5 µM (active); in experiment [5], 15.9 µM (active); in experiment [6], 20.9 µM (active); in experiment [7], 12.4 µM (active); in experiment [9], 15.6 µM (active). Besides, the AC50 in [10] was 22 µM (active); in [11] it was 20 µM (active); in experiment [12] it was 29.7 µM (active); with CD38, CD38 (gene 952), 19.3 µM (active); with CD40, CD40 (gene 958) [13], 20 µM (active); with CD69, CD69 (gene 969) it was 13.9 µM (active). Also, the AC50 in [14] was 17.2 µM (active); in experiment [15] it was 14.9 µM (active).
In the case of `CCCCOC(=O)[C@@H](C)Oc1ccc(Oc2ccc(C(F)(F)F)cn2)cc1`, the outcome in experiment [1] is “inactive”; in experiment [2], “inactive”; in the experiment with CD40, CD40 (gene 958) [3], “inactive”; in experiment [4], “inactive”; in experiment [6] it was “inactive”; in experiment [7], “inactive”. Moreover, the outcome in experiment [8] was “inactive”; in experiment [9], “inactive”; in experiment [10], “inactive”; in experiment [11] it was “inactive”; in experiment [12], “inactive”; with CD38, CD38 (gene 952) it was “inactive”. Also, the outcome is “inactive” with CD40, CD40 (gene 958) [13]; “inactive” with CD69, CD69 (gene 969); “inactive” in [14]; “inactive” in [15].
For the compound `c1ccc(Nc2ccccc2)cc1`, the outcome is “inactive” in experiment [1]; “inactive” in [2]; “inactive” in the experiment with CD40, CD40 (gene 958) [3]; “inactive” in [4]; “inactive” in [6]; “inactive” in [7]. Also, the outcome in experiment [8] was “inactive”; in [10] it was “inactive”; in experiment [11] it was “inactive”; in experiment [12], “inactive”; with CD38, CD38 (gene 952), “inactive”; with CD40, CD40 (gene 958) [13], “inactive”. In addition, the outcome with CD69, CD69 (gene 969) was “inactive”; in experiment [14] it was “inactive”; in experiment [15], “inactive”. The AC50 in [9] was 3.51 µM (active).

Source of the values: PubChem BioAssay (EPA / NIEHS).
